About 1,500 (3.8%) of roughly 39,000 compounds were called active. The full list was thinned out, with actives kept by preference.

In this experiment the test system is HSkMC (human skeletal muscle cells). Put plainly: cytotoxicity call (relative viability < 0.9). The settings on record: 10 µM.
In the case of `C[C@@H]1CN([C@H](C)CO)C(=O)Cc2cc(NC(=O)Cn3cnnn3)ccc2O[C@@H]1CN(C)Cc1ccccc1`, the cytotoxicity call was “inactive”. In the case of `C[C@@H]1CN([C@H](C)CO)C(=O)Cc2cc(NS(C)(=O)=O)ccc2O[C@H]1CN(C)S(=O)(=O)c1ccc(F)cc1` it was “inactive”. As for `CCC(=O)OC(CC(=O)O)C[N+](C)(C)C.[Cl-]` (centres undefined), the entry is “inactive”; as for `C[C@@H]1CN([C@@H](C)CO)C(=O)Cc2cc(NC(=O)Nc3ccccc3)ccc2O[C@@H]1CN(C)Cc1ccc(Cl)c(Cl)c1`, “active”. In the case of `C[C@@H]1CCCCO[C@@H](CN(C)C(=O)CCC(F)(F)F)[C@@H](C)CN([C@@H](C)CO)C(=O)c2cc(NC(=O)CCC(F)(F)F)ccc2O1` it was “inactive”; in that of `C=CCC[C@H](Cc1ccc(F)cc1)C(=O)O[C@@H](CNC(=O)[C@@H](CC=C)CC(=O)N(CCO)Cc1ccccc1)c1ccccc1`, “active”; in that of `Cc1ccc(S(=O)(=O)N(C)C[C@H]2OCCCC[C@@H](C)Oc3ccc(NS(C)(=O)=O)cc3C(=O)N([C@H](C)CO)C[C@H]2C)cc1`, “inactive”.

`C[C@@H]1CN([C@@H](C)CO)C(=O)c2cccc(NC(=O)c3ccncc3)c2O[C@@H]1CN(C)S(=O)(=O)c1cccs1`: the cytotoxicity call was “inactive”. As for `C[C@@H]1CCCCO[C@@H](CN(C)Cc2ccc(C(F)(F)F)cc2)[C@H](C)CN([C@@H](C)CO)C(=O)c2cc(NS(=O)(=O)c3ccc(Cl)cc3)ccc2O1`, the entry is “active”. As for `Cc1ccc(S(=O)(=O)Nc2ccc3c(c2)C(=O)N([C@@H](C)CO)C[C@H](C)[C@H](CN(C)C(=O)Nc2ccccc2)OCCCC[C@@H](C)O3)cc1`, the entry is “inactive”; as for `C[C@H]1CN([C@@H](C)CO)C(=O)Cc2cc(NS(=O)(=O)c3ccc(Cl)cc3)ccc2O[C@@H]1CN(C)Cc1ccc(-c2ccccc2)cc1`, “inactive”; as for `C[C@@H]1CCCCO[C@@H](CN(C)C(=O)Cc2ccccc2)[C@@H](C)CN([C@@H](C)CO)C(=O)c2cc(NC(=O)Nc3ccc(C(F)(F)F)cc3)ccc2O1`, “inactive”. As for `C[C@@H]1CN([C@@H](C)CO)C(=O)c2cccc(NC(=O)Nc3ccc(C(F)(F)F)cc3)c2O[C@@H]1CN(C)C(=O)Nc1cccc2ccccc12`, the entry is “active”; as for `O=C(C[C@@H]1C[C@@H]2c3cc(NC(=O)Nc4ccc(C(F)(F)F)cc4)ccc3O[C@@H]2[C@H](CO)O1)NCc1cc(F)ccc1F`, “inactive”.

In the case of `C[C@](N)(Cc1ccc(O)c(O)c1)C(=O)O`, the cytotoxicity call was “inactive”. As for `C[C@@H]1CN([C@@H](C)CO)C(=O)c2cc(NC(=O)Cc3cn(C)c4ccccc34)ccc2O[C@@H]1CN(C)S(C)(=O)=O`, the entry is “inactive”; as for `C[C@H]1CN([C@@H](C)CO)C(=O)c2cccc(NC(=O)Nc3ccc4c(c3)OCO4)c2O[C@@H]1CN(C)Cc1ccc(-c2ccccc2)cc1`, “inactive”; as for `COCC(=O)Nc1ccc2c(c1)OC[C@@H](C)N(C(=O)c1ccccc1F)C[C@@H](C)[C@@H](OC)CN(C)C2=O`, “inactive”. In the case of `C[C@@H]1CCCCO[C@H](CN(C)C(=O)Nc2ccc3c(c2)OCO3)[C@H](C)CN([C@H](C)CO)C(=O)c2cc(NC(=O)c3ccccc3)ccc2O1` it was “inactive”. In the case of `C[C@@H]1CN([C@H](C)CO)C(=O)Cc2cc(NC(=O)CCCCCC(=O)Nc3ccccc3N)ccc2O[C@H]1CN(C)Cc1ccc(C(F)(F)F)cc1` it was “inactive”.

In the case of `C[C@H](CO)N1C[C@H](C)[C@@H](CN(C)C(=O)Cc2ccccn2)Oc2cc(C#Cc3ccccc3)ccc2S1(=O)=O`, the cytotoxicity call is “inactive”. As for `C[C@@H]1CN([C@@H](C)CO)C(=O)Cc2cc(NS(=O)(=O)c3cccs3)ccc2O[C@@H]1CN(C)S(=O)(=O)c1cccs1`, the entry is “inactive”. In the case of `COc1cccc(S(=O)(=O)N2C[C@H](O)COC[C@@H]3O[C@H](CC(=O)N4CCOCC4)CC[C@H]32)c1` it was “inactive”; in that of `Cc1n[nH]c(NCc2ccco2)nc1=O`, “inactive”. In the case of `COc1ccc2c3c([nH]c2c1)[C@H](CO)N(Cc1ccc(cc1)Cl)C[C@]13CCN(CC1)Cc1nccs1` it was “inactive”. `C[C@@H]1CCCCO[C@@H](CN(C)C(=O)NC2CCCCC2)[C@H](C)CN([C@H](C)CO)C(=O)c2cc(NC(=O)Cc3ccccc3)ccc2O1`: the cytotoxicity call was “inactive”. For the molecule `C[C@@H]1CCCCO[C@H](CN(C)Cc2ccccc2)[C@@H](C)CN([C@@H](C)CO)C(=O)c2cc(NC(=O)Cc3ccccc3)ccc2O1`, the cytotoxicity call was “inactive”. As for `COCC(=O)N1C[C@]2(C1)CN([C@H](CO)c1c2c2ccc(cc2n1C)OC)C(=O)CN1CCOCC1`, the entry is “inactive”; as for `C[C@@H]1CN([C@H](C)CO)C(=O)CCCn2cc(nn2)CO[C@@H]1CN(C)S(=O)(=O)c1ccc2ccccc2c1`, “inactive”; as for `C[C@H]1CN([C@@H](C)CO)C(=O)c2cc(NS(=O)(=O)c3ccccc3)ccc2O[C@@H]1CN(C)Cc1ccc(Cl)c(Cl)c1`, “inactive”. As for `Cc1noc(C)c1NC(=O)Nc1ccc2c(c1)CC(=O)N([C@@H](C)CO)C[C@@H](C)[C@@H](CN(C)Cc1ccc(Oc3ccccc3)cc1)O2`, the cytotoxicity call is “inactive”. Regarding `Cc1noc(C)c1NC(=O)N(C)C[C@@H]1OCCCC[C@H](C)Oc2ccc(NC(=O)NC3CCCCC3)cc2C(=O)N([C@@H](C)CO)C[C@H]1C`, the cytotoxicity call was “inactive”. In the case of `C[C@@H]1CN([C@H](C)CO)C(=O)Cc2cc(NC(=O)Nc3ccc(F)cc3)ccc2O[C@@H]1CN(C)CC1CCCCC1` it was “active”; in that of `COc1ccc2c3c([nH]c2c1)[C@H](CO)N(C[C@]13CCN(CC1)C(=O)Nc1ccccc1)C(=O)Nc1ccc(cc1)F`, “inactive”. Turning to `COc1cccc(CN2C[C@@H](C)[C@H](OC)CN(C)C(=O)c3cc(NS(=O)(=O)c4cn(C)cn4)ccc3OC[C@H]2C)c1`, the cytotoxicity call was “inactive”. In the case of `C[C@@H]1CN([C@H](C)CO)C(=O)c2cccc(NC(=O)Nc3ccccc3)c2O[C@@H]1CN(C)Cc1ccc(-c2ccccc2)cc1` it was “inactive”; in that of `COc1ccc(CN(C)C[C@@H]2Oc3c(NC(=O)c4ccc(-c5nccs5)cc4)cccc3C(=O)N([C@H](C)CO)C[C@H]2C)cc1`, “active”. As for `C[C@@H]1CN([C@@H](C)CO)C(=O)c2cccc(NC(=O)c3ccc(-c4nccs4)cc3)c2O[C@H]1CN(C)Cc1ccc(Oc2ccccc2)cc1`, the entry is “inactive”. In the case of `CC(C)=CCC[C@](C)(O[C@@H]1O[C@H](CO[C@@H]2OC[C@@H](O)[C@H](O)[C@H]2O)[C@@H](O)[C@H](O)[C@H]1O)[C@H]1CC[C@]2(C)[C@@H]1[C@H](O)C[C@@H]1[C@@]3(C)CC[C@H](O[C@@H]4O[C@H](CO)[C@@H](O)[C@H](O)[C@H]4O)C(C)(C)[C@@H]3CC[C@]12C` it was “inactive”.

The values are drawn from the antibiotic and cytotoxicity screens of Wong et al. (2023).
